Results as given in PubChem BioAssay (NCI).
Compounds without any hit were thinned out: in the full panel of roughly 83,000, 20% have a hit.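 Activity criterion: percent growth below 10, measured after cells in 96-well plates were exposed to a single compound concentration for 48 hours.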 Values without a mark were called inactive. Activity calls are given as the source filed them.

Tests used:
Assay in all cases: NCI-60 one-dose screen, 48 h (100 = growth as untreated, 0 = no growth, -100 = all killed)
Conditions in all cases: 10 µM unless noted
SR leukemia = tested on: SR leukemia
RPMI-8226 leukemia = tested on: RPMI-8226 leukemia
OVCAR-8 ovarian = tested on: OVCAR-8 ovarian
OVCAR-5 ovarian = tested on: OVCAR-5 ovarian
OVCAR-4 ovarian = tested on: OVCAR-4 ovarian
SK-OV-3 ovarian = tested on: SK-OV-3 ovarian
IGROV1 ovarian = tested on: IGROV1 ovarian
OVCAR-3 ovarian = tested on: OVCAR-3 ovarian
HS 578T breast = tested on: HS 578T breast
NCI/ADR-RES ovarian = tested on: NCI/ADR-RES ovarian

Compound	growth (SR leukemia)	growth (RPMI-8226 leukemia)	growth (OVCAR-8 ovarian)	growth (OVCAR-5 ovarian)	growth (OVCAR-4 ovarian)	growth (SK-OV-3 ovarian)	growth (IGROV1 ovarian)	growth (OVCAR-3 ovarian)	growth (HS 578T breast)	growth (NCI/ADR-RES ovarian)
CN(C)c1ccc(C(C#N)(c2ccccc2)c2ccc(N(C)C)cc2)cc1	15.9%	14.9%	23.4%	106%	83.5%	92.5%	83%	72.3%	33.2%	73.8%
CCCCCCCCCCCCCCCCSC(=NCC)NCC	-43.3% (active)	-43.3% (active)	-15.4% (active)	44.5%	2% (active)	72.1%	-89.3% (active)	-18.1% (active)	66.1%	25.4%
O=C1C=C(Cl)C(=O)c2ccccc21	94.7%	84.7%	91.6%	113%	92.5%	94.7%	92.3%	89.8%	111%	102%
CCNc1nnnn1CC	108%	107%	113%	115%	110%	109%	115%	109%	102%	110%
Clc1ccc(-n2ncc3c(NCCCN4CCOCC4)ncnc32)cc1	88.9%	93.7%	100%	92.2%	102%	93.1%	103%	105%	91.5%	86.8%
CCCCN(CCCC)CCCCCCCCCCO	81%	133%	107%	97.3%	93.4%	109%	94%	104%	105%	103%
CCCCCCCCCCCCN1C(C)=CS/C1=C\C=C\c1scc(C)[n+]1CCCCCCCCCCCC	-4.71% (active)	-11.3% (active)	-8.26% (active)	61%	34.2%	50.3%	42.8%	31.9%	76.6%	68%
CC1(C)OCC(COC(c2ccccc2)(c2ccccc2)c2ccccc2)O1 (stereo not given)	93.6%	105%	98.4%	98.1%	96%	112%	108%	102%	103%	103%
O=C(C[P+](c1ccccc1)(c1ccccc1)c1ccccc1)c1ccccc1	90.4%	92.6%	95.9%	89.6%	83.9%	104%	89.5%	93.8%	96.9%	82.8%
Cn1c(-c2ccccc2)c(/C=C/C2=[N+](C)c3ccccc3C2(C)C)c2ccccc21	9.26% (active)	-1.71% (active)	2.16% (active)	33.9%	12.2%	-9.3% (active)	33.9%	6.26% (active)	11%	86.8%
CC(C)(C)c1ccc(O)c(Br)c1	106%	85%	103%	98.1%	101%	120%	111%	99.2%	96.4%	100%
O=C1C=Cc2ccccc2/C1=C/c1nc(-c2ccccc2)oc1O	91.1%	104%	94.7%	97.2%	85.2%	86.6%	71.8%	91.6%	102%	85.7%
CCCCC(C=O)(C=C=C(C)C)CC (stereo not given)	108%	98%	98.5%	98.3%	96.5%	98%	110%	107%	112%	106%
COC(=O)Nc1nc2ccc(C3(c4ccc(F)cc4)OCCO3)cc2[nH]1	25.2%	10.4%	21.1%	47.5%	68.4%	22%	29.8%	4.74% (active)	37.7%	24.2%
O=C(Nc1cccc(C(F)(F)F)c1)Oc1ccc(Cl)c2cccnc12	-1.87% (active)	-37.9% (active)	-11.1% (active)	87.7%	-0.489% (active)	95.8%	5.79% (active)	-56.3% (active)	17.4%	4.64% (active)
CCCCCC[C@@H](O)C/C=C\CCCCCCCC(=O)OCCOC	122%	102%	101%	103%	98.4%	114%	114%	112%	101%	104%
S=C1SCN(Cc2cccs2)CN1Cc1cccs1	59.3%	58%	104%	98.8%	94.4%	108%	106%	111%	91.1%	108%
CCCCCCN(CCCCCC)CCCNc1nccc2ccccc12	-9.78% (active)	-22.8% (active)	12%	38.1%	23.4%	41.9%	12.5%	-6.31% (active)	12.4%	19.4%
C[n+]1ccccc1C[n+]1ccccc1	88.6%	108%	95.9%	113%	113%	109%	130%	123%	121%	113%
O=C(c1ccccc1)N(CCCl)C(=O)N(CCCl)C(=O)c1ccccc1	94.4%	101%	98.5%	91%	105%	104%	103%	107%	110%	91.8%
COC(=O)C(=[N+]=[N-])C(=O)c1ccc([N+](=O)[O-])o1	58.4%	78.8%	82%	110%	106%	97.2%	97.6%	88.3%	90.3%	93.1%
COc1ccc2nc3cc(Cl)ccc3c(NCCCCCN3CCCCC3)c2c1	-17.9% (active)	-27% (active)	-13.6% (active)	-27.1% (active)	-61% (active)	-15.2% (active)	5.24% (active)	-21.8% (active)	35.3%	-8.47% (active)
CN(C)CCN(C)CC(C)(C)C(=O)/C=C/c1ccc(Cl)c(Cl)c1	-25.9% [100 µM] (active)	-30.6% [100 µM] (active)	-86.5% [100 µM] (active)	-93.4% [100 µM] (active)	-98.5% [100 µM] (active)	-97.7% [100 µM] (active)	-92.2% [100 µM] (active)	-98.4% [100 µM] (active)	-39.5% [100 µM] (active)	-47.2% [100 µM] (active)
Cc1cc(=O)oc2cc(O)cc(O)c12	106%	111%	105%	96.4%	104%	104%	108%	99.2%	106%	108%
OC(c1cc(-c2ccc(Cl)cc2)nc2c(Cl)cccc12)C1CCCCN1 (stereo not given)	-39.4% (active)	-17.3% (active)	-75.2% (active)	-70.9% (active)	-85.6% (active)	-73.4% (active)	-73.7% (active)	-95.1% (active)	-47.6% (active)	-70.3% (active)
Clc1ccccc1C(c1ccccc1)(c1ccccc1)n1ccnc1	19.2%	18.7%	29.1%	57.8%	33.2%	69.3%	55.5%	29.3%	58.2%	33.1%
CC(=O)C1Cc2ccccc2C1=O (stereo not given)	108%	117%	119%	101%	104%	96.1%	116%	112%	103%	104%
COC(=O)c1ccc(=O)c2nc3/c(=C/O)c(O)cc(=O)c3[nH]c12	-11.4% (active)	51.1%	12.2%	54.7%	47.4%	52%	-61.2% (active)	-4.24% (active)	-10.3% (active)	11%
Cc1ccccc1N=C(N)Nc1ccccc1C (tested in a mixture with another compound)	49.6%	46.6%	73.7%	91.6%	82.2%	98.5%	62.6%	78.8%	111%	79.3%
